Source: PubChem BioAssay (National Center for Advancing Translational Sciences (NCATS))
Most compounds without a hit are left out; they make up all but 2.4% or so of the library.
ELG1 DNA repair: blocks ELG1-dependent DNA repair in HEK293T cells | HEK293T ELG1-luciferase reporter, luminescence, 16 h; DNA damage induced by 5-fluorouridine | AID 504467 | actives 2.3% (n = 330,000) | Potency, µM (series often up to 46.1 µM), for inactives: at the highest dose activity change, negative = inhibition, most hits filed as inhibitors; note: % is set by controls: 0 for no effect and ±100 for the full control effect; nearly all actives have a fitted effect of over 55% in size
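In this reporter screen, reduction of luminescence relative to DMSO vehicle indicated activity. Compounds and 5-fluorouridine were added together to 2,000 cells per well, incubated for 16 hr at 37 °C, then developed with ONE-Glo.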
Rango dissoc inh: prevents RanGTP from dissociating the Rango-importin beta complex | O95149+P62826 | Biochemical FRET Rango-importin beta, RanGTP-induced dissociation | Potency, µM (highest dose often 46.1 µM), for inactives: at the highest dose activity change, negative = inhibition | actives 0.071% (n = 340,000) | AID 540253; calls by dose curve; note: % of control where 0% means no effect; nearly all actives have a fitted effect of over 45% in size
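Rango (0.1 uM)–importin beta (0.25 uM) complex; RanGTP-RCC1 trigger; 45 min RT; CFP/YFP FRET read.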
PKM2 act: activators of human pyruvate kinase M2. purified PKM2, Kinase-Glo ATP luminescence, activation; response scale: 0% is enzyme alone, no compound. Potency, µM (highest dose often 57.5 µM), without a hit: at the highest dose activation, most hits filed as activators. actives 0.34% (n = 260,000). AID 1631; note: % is set by controls: 0 for no effect and ±100 for the full control effect; nearly all actives have a fitted effect of over 55% in size
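Purified hPK-M2 (>95% pure) converted ADP (0.1 mM final) to ATP with 0.5 mM PEP in 50 mM imidazole pH7.2, KCl, MgCl2, Tween 20, BSA; 1 h at room temperature. ATP detected by Kinase-Glo luminescence.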
PGK inhibitor: inhibitors of T. brucei phosphoglycerate kinase | P07378 | actives 0.043% (n = 380,000) | Potency, µM (highest dose often 57.5 µM), for inactives: top-dose activity change, negative = inhibition, hits mostly inhibitors | AID 602233 | PGK/GAPDH coupled, Kinase-Glo luminescence, 60 min; note: % is set by controls: 0 for no effect and ±100 for the full control effect; nearly all actives have a fitted effect of over 60% in size
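Recombinant glycosomal PGK reaction used 1,3-bisphosphoglycerate generated in-well by GAPDH (100nM final) in 100mM TEA pH 7.6, 5mM MgCl2, 0.01% Tween-20. After 60 minutes at room temperature, ATP was read by Kinase-Glo Plus luminescence end-point.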
Tb PFK block: T. brucei PFK enzyme inhibition; O15648; T. brucei PFK, ADP-Glo luminescence; Potency, µM (doses to about 57.5 µM), for inactives: top-dose activity, negative = inhibition, most hits filed as inhibitors; actives 0.17% (n = 330,000);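 note: 0% = uninhibited 1x PFK enzyme wells and -100% = no-enzyme wells; nearly all actives have a fitted effect of over 60% in size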
Target sequence (O15648 whole entry, looked up): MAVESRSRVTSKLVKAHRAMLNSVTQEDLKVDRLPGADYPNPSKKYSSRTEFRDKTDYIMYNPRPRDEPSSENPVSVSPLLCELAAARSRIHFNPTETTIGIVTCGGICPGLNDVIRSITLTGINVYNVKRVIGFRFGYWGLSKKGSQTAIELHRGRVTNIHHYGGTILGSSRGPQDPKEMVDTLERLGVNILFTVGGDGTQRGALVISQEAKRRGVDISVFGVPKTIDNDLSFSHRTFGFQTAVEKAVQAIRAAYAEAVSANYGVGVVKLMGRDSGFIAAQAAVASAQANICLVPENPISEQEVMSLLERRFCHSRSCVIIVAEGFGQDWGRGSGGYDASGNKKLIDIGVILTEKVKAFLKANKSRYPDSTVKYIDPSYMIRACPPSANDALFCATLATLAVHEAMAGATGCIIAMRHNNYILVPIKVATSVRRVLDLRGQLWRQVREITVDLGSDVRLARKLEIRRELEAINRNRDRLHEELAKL
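Activity is normalized to no-enzyme wells (full inhibition) and 1.25 nM enzyme wells (no inhibition). Reaction: 0.5 mM F6P, 0.1 mM ATP, 45 min RT, ADP-Glo luminescence; concentration-response curves fitted and classed by quality.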
Rango-impB inh: Rango-importin beta binding inhibition | actives 0.031% (n = 340,000) | Potency, µM (titrated, usually from 92.2 µM), for the others: top-dose inhibition of complex formation | Rango CFP/YFP FRET sensor + importin beta, 45 min | Q14974; calls by dose curve;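 note: 0% = DMSO wells and 100% = buffer wells lacking importin beta; nearly all actives have a fitted effect of over 15% in size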
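FRET biosensor Rango (snurportin 1 IBB between N-terminal EYFP and C-terminal Cerulean), 50 nM in PBS/1 mM DTT/0.02% Tween-20/0.1% BSA, preincubated 5 min RT with compound; 0.125 microM importin beta added, 45 min RT, CFP/YFP FRET ratio read.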
* = called active by the depositor; i = inactive; ? = inconclusive; nt = no result shown. Unless noted, calls come from the whole dose curve; as a rule, active = well fitted curve in the direction sought with a large enough effect; inconclusive = small, poorly fitted or top-dose-only effect, or another doubt; inactive = no such curve, though single readings can be large; an effect the other way counts as inactive or inconclusive. Potency is the fitted concentration of half-maximal effect.

SMILES | ELG1 DNA repair | Rango dissoc inh | PKM2 act | PGK inhibitor | Tb PFK block | Rango-impB inh
COc1ccccc1/C=N/NC(=O)c1ccc(CN2C(=O)c3cccc4cccc2c34)cc1 | -10% | -29% | 2% | -10% | 0% | ?
O=c1[nH]c(CN2CCN(Cc3ccccc3)CC2)nc2scc(-c3ccccc3)c12 | ? | 1% | 11% | -4% | 21% | 3%
CC(C)Cn1c(N)c(C(=O)CSc2ccc3c(c2)OCCO3)c(=O)n(C)c1=O | 7.3µM* | -9% | 1% | -3% | 0% | 2%
CCc1c(C)nc2ncnn2c1N1CCC(C(=O)N2CCN(c3ccc(F)cc3)CC2)CC1 | 23µM* | 5% | -1% | -8% | 0% | -6%
COCCCNc1nc2nonc2nc1NCCSC | 23µM* | 0% | 3% | -5% | -2% | -2%
Cc1cc(C)nc(NCCCc2ccccc2)n1 | 7% | 8% | -1% | nt | 5% | 0%
COCCn1c(=O)[nH]c2cc(C(=O)NCCN3CCN(c4ccc(OC)cc4)CC3)ccc2c1=O | 9.2µM* | 8% | -8% | i | 0% | 0%
NNc1nnc2c3cc(F)ccc3n(Cc3ccccc3)c2n1 | 9.2µM* | -10% | -2% | i | -5% | 0%
C=C1C(=O)[C@@]23[C@H](O)C[C@@H]4C(C)(C)CC[C@H](O)[C@@]4(C)[C@@H]2CC[C@@H]1[C@H]3O | 6.5µM* | 0% | -2% | i | -8% | 0%
O=C(Cc1c[nH]c2ccccc12)NCc1ccc2c(c1)OCO2 | 12µM* | 10% | 9% | i | 0% | -1%
O=C(Nc1ccc(S(=O)(=O)N2CCOCC2)cc1)c1cc(-c2ccccc2O)n[nH]1 | 0% | 6% | -2% | i | -2% | 1%
Cc1cc(C)cc(NC(=S)Nc2cccc3cnccc23)c1 | ? | 1% | 4% | i | 5% | 0%
O=S(=O)(c1cnc(Cl)c(Cl)c1)N1CCCc2ccccc21 | ? | -2% | -14% | i | -3% | 6%
COc1ccc(CCNC(=O)CCc2c(C)nc3cc(-c4ccccc4)nn3c2C)cc1OC | nt | nt | nt | 2% | nt | nt
O=C(c1cccc(S(=O)(=O)N2CCCCCC2)c1)N1CCN(c2ccccc2F)CC1 | ? | -2% | 1% | -3% | -2% | 2%
Cc1nnc(SCCn2c(N3CCC(Cc4ccccc4)CC3)nc3c2c(=O)[nH]c(=O)n3C)s1 | 9.2µM* | 13% | 2% | -1% | -3% | 0%
CC(C)Sc1nc(SCC(=O)O)c2c3c(sc2n1)COC(C)(C)C3 | ? | 1% | 2% | i | 4% | 2%
CC(C)(C)c1ccc(OC(=O)c2ccc(-n3cncn3)nc2)cc1 | 0% | nt | 2% | nt | 1% | nt
Cc1ccc(C(=O)c2oc3ccccc3c2NC(=O)COc2ccccc2Cl)cc1 | nt | nt | nt | i | nt | nt
O=C1c2ccccc2S(=O)(=O)N1Cc1nnc(-c2ccccc2Br)o1 | 18% | 0% | -9% | -7% | 4% | 4%
O=C1COc2ccc(S(=O)(=O)N3CCc4ccccc43)cc2N1 | 21% | 3% | 14µM* | -6% | 1% | 3%
CCN(CC)c1ccc(/C=C/C(=O)c2cccnc2)cc1 | 23µM* | 25% | nt | 8% | -1% | -3%
CC(C)n1cc(C#N)c(N)n1 | nt | 8% | nt | 3% | nt | 3%
CCC1CCC2(CC1)NNC(=S)NN2 | ? | 0% | -6% | -2% | -8% | 1%
COc1nc(N)c(C#N)c(-c2ccc(N(C)CCC#N)cc2)c1C#N | 16µM* | -22% | 0% | 3% | 0% | ?
SMILES | ELG1 DNA repair | Rango dissoc inh | PKM2 act | PGK inhibitor | Tb PFK block | Rango-impB inh
Cc1cccc(C)c1OCC(O)CN1CCN(C(=O)c2ccccc2)CC1 (stereo not given) | nt | nt | nt | -1% | nt | nt
O=S(=O)(NCC1CCN(S(=O)(=O)c2ccccc2)CC1)c1ccccc1 | -13% | 12% | 2.8µM* | 2% | -5% | 6%
COc1cccc(CNc2sc3c(c2C(=O)Nc2ccc(OC)cc2OC)CCC3)c1 | nt | nt | nt | -2% | nt | nt
COCCNC(=O)c1cnn2c(C(F)(F)F)cc(-c3ccc(C)cc3)nc12 | 5.8µM* | 12% | -6% | -1% | -4% | 0%
Cc1ccc(S(=O)(=O)/N=C2/C=C(Sc3ncn[nH]3)C(=O)c3ccccc32)cc1 | 16µM* | 8% | -50% | ? | ? | 0%
COc1ccccc1N1C(=O)CC(N2CCN(c3ccc(Cl)cc3)CC2)C1=O (stereo not given) | -16% | 3% | -6% | 5% | 0% | -4%
CCCCNc1c(-c2cccc(-c3ccc(OC)cc3)c2)nc2cc(C)ccn12 | 23µM* | ? | nt | 0% | 4% | ?
Cc1nc(NC(=O)c2ccccc2)sc1-c1csc(NCc2ccccc2)n1 | 21µM* | -3% | -3% | -1% | 2% | -2%
CCOc1ncccc1C(=O)OCC(=O)NCc1ccccc1 | -2% | 5% | nt | -10% | 0% | 2%
O=C(c1cccc(Oc2ccc([N+](=O)[O-])cc2Cl)c1)N1CCCCC1 | 23µM* | -19% | -17% | i | 4% | -2%
CS(=O)(=O)c1ccc(Cl)c(NC(=O)CN2CCCC2c2ccc3c(c2)OCCCO3)c1 (stereo not given) | ? | -1% | nt | -10% | -3% | -1%
CC(=O)Oc1ccc(S(=O)(=O)c2ccc(OC(C)=O)cc2)cc1 | 2% | 1% | 14µM* | -1% | 1% | -1%
O=C(Nc1ccc(S(=O)(=O)N2CCOCC2)cc1)c1cc([N+](=O)[O-])ccc1Cl | ? | -20% | -2% | i | 1% | 3%
Cc1c(Cc2ccccc2)c(=O)n2c([nH]c3ccccc32)c1C#N | 2.3µM* | 1% | 3% | -2% | 1% | -6%
COc1ccc(NC(=O)CC2C(=O)N(c3ccc(C)cc3)C(=O)N2Cc2ccc(C)cc2)cc1 (stereo not given) | nt | nt | nt | -9% | nt | nt
CC(=O)Nc1ccc(NS(=O)(=O)c2cccc3nonc23)cc1 | 14% | -3% | 0% | -3% | 2% | 0%
COc1cc2ccccc2cc1C(=O)OCC(=O)N1CCOCC1 | -6% | 4% | 13% | -4% | -1% | 2%
